From ChEMBL document CHEMBL1157539, “Thousands of chemical starting points for antimalarial lead identification” (Nature, 2010)

System: Plasmodium falciparum
Experiment: GSK_TCMDC: Inhibition of Plasmodium falciparum 3D7 in whole red blood cells, using parasite LDH activity as an index of growth. Test compounds present at 2uM
Assay type: functional

SMILES | Inhibition
COc1cccc2c(NCCNc3ccnc4c(OC)cccc34)ccnc12.Cl | 93%
Cc1nc(C)c(CC(=O)Nc2ccc(-c3cccc(-c4nc5cc(C(F)(F)F)ccc5[nH]4)c3)cc2)s1 | 86%
O=C(NC1CCN(c2ccnc3cc(Cl)ccc23)C1)c1ccc(F)cc1F.O=C(O)C(F)(F)F (stereo not drawn) | 100%

System: Plasmodium falciparum
Experiment: GSK_TCMDC: Inhibition of Plasmodium falciparum Dd2 in whole red blood cells, using parasite LDH activity as an index of growth. Test compounds present at 2uM
Assay type: functional

SMILES | Inhibition
O=C(NC1CCN(c2ncc(C(F)(F)F)cc2Cl)CC1)c1cccs1 | 65%
O=C(NC1CCC(N2CCC(Cc3ccc(F)cc3)CC2)CC1)c1cc2ccccc2[nH]1 (stereo not drawn) | 39%
Cl.OC(c1ccccc1)C1CN(CCC2CC3CCC2C3)CCC1(O)c1ccccc1 (stereo not drawn) | 99%
COc1ccc2ncc(Cl)c(CCN3CC[C@@H](CNCc4cc5c(cn4)OCS5)C3)c2n1.Cl | 31%
Cl.N=C(N)c1ccc(-c2cc3ccc(C(=N)N)cc3[nH]2)cc1 | 99%
Cc1cccc(Nc2nccc(Nc3cccc(C(=O)NCCN4CCOCC4)c3)n2)c1 | 11%
CC(=O)Nc1cc(C(=O)Nc2cccc(-c3cccc(-c4nc5cccc(C)c5[nH]4)c3)c2)ccc1C | 62%
CC[C@H](NC(=O)c1c(CN2CCC(N3CCCCC3)CC2)c(-c2ccccc2)nc2cc(O)ccc12)c1ccccc1 | 13%
CCOC(=O)C(C(=O)OCC)c1nc(C)ns1 | 0%
CN(C)CCCOc1cc(NC(=O)Nc2ccc(-c3ccncc3)c3ccccc23)ccc1I.Cl | 97%
O=C(/C=C/c1ccc(Cl)c(Cl)c1)NCCCCN1CCCN(C(=O)Nc2ccc(F)c(Cl)c2)CC1 | 2%
Br.CC(C)(C)c1ccc(Cn2c(=N)n(CC(=O)c3ccc(-c4ccccc4)cc3)c3ccccc32)cc1 | 50%
COc1ccc(C2CC(c3ccccc3O)=NN2C(=O)c2ccco2)cc1OC (stereo not drawn) | 68%
Oc1ccc(CCNc2nc(NCc3ccccc3-c3ccc(C(F)(F)F)cc3)nc(N3CCNCC3)n2)cc1 | 53%
Cc1cccc(CNc2nc(C)cc(N[C@@H](CC(C)C)C(=O)NCCOc3ccccc3)n2)c1.O=C(O)C(F)(F)F | 35%
COc1ccc(NC(=O)C2c3ccccc3C(=O)N(C3CCCC3)C2c2cccs2)c(OC)c1 (stereo not drawn) | 54%
CC(C)Sc1nc(-c2ccccc2)nc2c1COC(C)(C)C2 | 41%
CCOc1ccc2c(=NN=Cc3ccccc3F)cc(C)[nH]c2c1 | 77%
COC(=O)c1cccc(NC(=O)NCCNc2ccnc(Nc3ccc(F)cc3)n2)c1 | 5%
Cc1csc2nc(-c3ccccn3)nc(Nc3ccc4ncsc4c3)c12.Cl | 91%

SMILES | Inhibition
CCCCOc1ccc(CNCCCCCCNCc2ccc(OCCCC)c3ccccc23)c2ccccc12.CS(=O)(=O)O | 49%
O=C(C=Cc1cccs1)Nc1ccc(-c2nc3ccccc3[nH]2)cc1 | 3%
CS(=O)(=O)CCNCc1cccc(-c2cc3c(Nc4ccc(OCc5cccc(F)c5)c(Cl)c4)ncnc3s2)c1.O=C(O)C(F)(F)F | 97%
COc1cccc(C23NC(=Nc4nc5ccccc5[nH]4)NC2(c2cccc(OC)c2)NC(=Nc2nc4ccccc4[nH]2)N3)c1 (stereo not drawn) | 99%
CCN(CC)CCCNc1nccc(N2CCc3ncnc(Nc4ccc(OCc5cccc(F)c5)c(Cl)c4)c3C2)n1 | 95%
Nc1cccc(CNCc2ccc(-c3ccc(-c4nc5ccccc5[nH]4)s3)cc2)c1.O=C(O)C(F)(F)F | 93%
CCc1c[nH]c2c(N3CCCS3(=O)=O)cc(C(=O)N[C@@H](Cc3ccccc3)[C@H](O)CNC(C)(C)c3cccc(C(F)(F)F)c3)cc12.O=CO | 99%
CCCNc1ccc2nccc(CCN3CCC(NCc4ccc5c(n4)NC(=O)CS5)CC3)c2n1 | 0%
O=C(/C=C/c1ccc(Cl)c(Cl)c1)NCCCCCN1CCC(NC(=O)c2cc(Cl)ccc2F)CC1 | 32%
O=C(O)C(F)(F)F.c1cc(CN2CCCCC2)cc(-c2ccc(-c3nc4ccccc4[nH]3)cc2)c1 | 88%
Cc1c(CN2CCCCC2)cccc1OCCCNc1nc(NCCc2ccc(O)cc2)nc(N2CCNCC2)n1.O=C(O)C(F)(F)F | 23%
Br.N=C1N=C(N)NC2(CCCCC2)N1OCC1CCCCC1 | 49%
CC(=O)NCCNc1cc(N2CCc3ncnc(Nc4ccc(OCc5c(F)cccc5F)c(Cl)c4)c3C2)ncn1 | 100%
CC(=O)Nc1ncc(C(=O)Nc2cccc(-c3ccc(-c4nc5cccc(C)c5[nH]4)cc3)c2)s1 | 78%
COc1ccc(-c2ccc3c(-c4cccc(S(C)(=O)=O)c4)cnc(N)c3c2)cc1 | 12%
Cc1ccc(CNC(=O)[C@H](CCCN)Nc2nc(NCC3CCCCC3)ncc2C)cc1.O=C(O)C(F)(F)F | 5%
CCc1cc(OC)c(C(=O)NC2CCN(C[C@H](O)c3ccnc4ccc(OC)cc34)CC2)cc1Br | 56%
COc1cccc2c(NCCNc3ccnc4c(OC)cccc34)ccnc12.Cl | 86%
Cc1nc(C)c(CC(=O)Nc2ccc(-c3cccc(-c4nc5cc(C(F)(F)F)ccc5[nH]4)c3)cc2)s1 | 4%
O=C(NC1CCN(c2ccnc3cc(Cl)ccc23)C1)c1ccc(F)cc1F.O=C(O)C(F)(F)F (stereo not drawn) | 100%
